The source of these data is PubChem BioAssay AID1220 (Sanford-Burnham Center for Chemical Genomics, 2008).

Screen size: about 190,000 compounds; about 1,300 (0.68%) were called active. Many of the other results were omitted from the sample, so actives are more common in it than they were. Values without a mark were called inactive. Cut-off read from the data, not from the text of the source: active = inhibition above about 50%; inactive = the rest.

In this assay the target is Mannose-6-phosphate isomerase (Homo sapiens) (UniProt P34949). Kind of assay: MPI inhibition at elevated mannose 6-phosphate – biochemical, fluorescence intensity, high mannose 6-phosphate, primary screen (AID 1220). The settings on record: recombinant PMI enzyme, coupled fluorescence intensity; at 20 µM; active compounds read high.
Mannose-6-phosphate isomerase (Homo sapiens), sequence (P34949 whole entry, looked up): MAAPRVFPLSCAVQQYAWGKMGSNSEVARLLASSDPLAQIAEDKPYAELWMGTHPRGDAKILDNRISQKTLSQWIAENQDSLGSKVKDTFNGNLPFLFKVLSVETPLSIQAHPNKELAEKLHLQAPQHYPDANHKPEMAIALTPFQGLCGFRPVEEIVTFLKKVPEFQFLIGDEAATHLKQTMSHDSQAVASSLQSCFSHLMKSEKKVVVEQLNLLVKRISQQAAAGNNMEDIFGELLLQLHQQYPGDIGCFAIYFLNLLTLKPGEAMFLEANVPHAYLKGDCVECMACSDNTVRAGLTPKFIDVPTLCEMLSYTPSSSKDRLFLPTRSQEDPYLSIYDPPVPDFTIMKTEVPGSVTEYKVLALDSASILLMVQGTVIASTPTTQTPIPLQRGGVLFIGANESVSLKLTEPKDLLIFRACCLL
Usually inhibition stands for the change of the read-out against control, counted positive when it falls. As to `COC(=O)c1sc2ccccc2c1-n1cccc1C(=O)C(=O)Nc1ccc(C)cc1`, the inhibition is 4.8%.

For `Cc1oc(C(C)(C)C)c(CN2CCOCC2)c1C(=O)O`, the inhibition is -2.9%.

For the compound `CCOC(=O)c1c(CC(C)C)csc1N`, the inhibition is 34.4%.

With `NC1=NC(=O)C(CC(=O)NCc2ccccc2)S1` (centres undefined), the inhibition is -10.3%.

Consider `CN(C)c1ccc(C(=O)/C=C/c2ccco2)cc1`, for which the inhibition was 38.7%.

In the case of `O=C(CCN1CCOCC1)c1ccc(Cl)cc1`, the inhibition was 26.3%.

Consider `CCN(CC)c1ccc(/C=N/N2CCN(Cc3ccc(C)cc3)CC2)c(O)c1`, for which the inhibition was 30.3%.

Regarding `COc1cccc(C2CC(=O)N3CN(c4cccc(Cl)c4C)CSC3=C2C#N)c1OC` (centres undefined), the inhibition is 0.2%.

Take `COc1ccc(C2CC(=O)N3CN(Cc4ccco4)CSC3=C2C#N)cc1` (centres undefined): the inhibition is 73.2% (active).

As to `CCOC(=O)Cn1c(=O)oc2cc(S(=O)(=O)Nc3ccc(N(CC)CC)cc3C)ccc21`, the inhibition was 51.2% (active).

For the compound `O=C(NC(c1ccc(Cl)cc1)c1c(O)ccc2ccccc12)c1ccccc1` (centres undefined), the inhibition is 27.6%.

Take `C=CCn1c(O)c(CN2CCN(Cc3ccccc3)CC2)c(C)c(C#N)c1=O`: the inhibition is 15.6%.

As to `Fc1ccccc1N1CCN(c2nnnn2-c2ccccc2)CC1`, the inhibition was -2.8%.

On to `Cc1ccc(Nc2nc3ccccc3c(=O)[nH]2)cc1C`, for which the inhibition is -5%.

Take `O=C(COC(=O)c1nc(Cl)ccc1Cl)Nc1ccc2c(c1)OCO2`: the inhibition was 8.3%.

As for `C/C(=C\C(=O)Nc1cc(C)on1)c1ccccc1`, the inhibition is 15.6%.

`CCOC(=O)c1nn(-c2ccccc2F)c2nc(-c3ccco3)c(C#N)c(=O)n12`: the inhibition was -13.6%.

Regarding `CCc1c(C)c(C#N)c2nc3ccccc3n2c1NCc1ccco1`, the inhibition is -6.6%.

For the compound `CCCCn1c2nc3ccccc3nc2c2c(=O)n(CCC(C)C)cnc21`, the inhibition is -12.9%.

Take `COC(=O)c1ccc2c(c1)NC1=C(C(=O)CC(C)(C)C1)C(c1ccncc1)N2` (centres undefined): the inhibition is 61.3% (active).

As for `COc1cc(C(=O)NCCSc2ccc(Br)cc2)cc(OC)c1OC`, the inhibition is 5.3%.

Consider `Cc1ccc(S(=O)(=O)ON=C2CCN(S(=O)(=O)c3ccccc3)CC2)cc1`, for which the inhibition is -1%.

`Cc1cc([N+](=O)[O-])ccc1NCc1ccccc1[N+](=O)[O-]`: the inhibition was 21.5%.

Turning to `Cc1ccccc1NC(=O)C1CCCN(S(=O)(=O)c2c(C)noc2C)C1` (centres undefined), the inhibition was -2.1%.

For the compound `CC(CCc1ccccc1)NC(=O)CN1CCN(c2ccccc2)CC1` (centres undefined), the inhibition was 8.2%.

Regarding `COc1cc(SC)ccc1C(=O)N1CCN(c2ccc(O)cc2)CC1`, the inhibition was 55.8% (active).

Regarding `O=C(CSc1ccc(-c2ccc(F)cc2)nn1)N1CCCc2ccccc21`, the inhibition was 13.5%.

`CCOC(=O)c1nn(-c2ccccc2)c(=O)c2c(NC(C)=O)scc12`: the inhibition was 0%.

As for `O=C(C1=C[C@H](c2csc3ccccc23)C[C@H](OCCCCO)O1)N1CCN(Cc2ccccc2)CC1`, the inhibition is 22.9%.

For the compound `COc1ccc(NC(C)=O)cc1NC(C)C(=O)Nc1ccc(F)cc1` (centres undefined), the inhibition is 7%.

Regarding `O=C(COc1ccccc1)Nc1ccc(CSc2ccccc2)cc1`, the inhibition was 2.7%.

As to `COc1ccc(N2C(=O)N(Cc3cccc(F)c3)c3ccccc3S2(=O)=O)cc1`, the inhibition was 0.3%.

With `CCOC(=O)CSc1nc2c(c(=O)[nH]c(=O)n2C)n1CCCc1ccccc1`, the inhibition was 2.2%.

Take `CN(CC(=O)N1CCCCC1)S(=O)(=O)c1cccc2cccnc12`: the inhibition was 13.4%.

For `Cc1cccc(Cn2ccc(NC(=O)c3cccnc3)n2)c1`, the inhibition is -9.3%.

Consider `CCOC(=O)c1c2ccc(OCC(=O)N/N=C/c3ccccc3C(F)(F)F)cc2n2ccccc12`, for which the inhibition was 64.2% (active).

On to `CC(=O)c1c(C)[nH]c(C(=O)NCCc2ccccc2)c1C`, for which the inhibition is 2.6%.

On to `CC(C)C/C(O)=C/c1nc2cc(Cl)ccc2oc1=O`, for which the inhibition was 55.1% (active).

With `Fc1ccccc1NC(=S)NCCc1ccccc1`, the inhibition is -7.1%.

As to `CC(C)N1C(=O)CC(Nc2cccc3cccc(N)c23)C1=O` (centres undefined), the inhibition was 64.5% (active).

Regarding `CC(NC(=O)COC(=O)CC(c1ccccc1)c1ccccc1)c1ccccc1` (centres undefined), the inhibition is 7.9%.

With `CCOc1c(O)ccc(C2NC(=O)NC(C)=C2C(=O)OC)c1[N+](=O)[O-]` (centres undefined), the inhibition is 50.9% (active).

Consider `CC1(C)Cc2ccccc2C2=C(C(=O)N3CCCCCC3)C(=O)C(=O)N21`, for which the inhibition was 60.5% (active).

On to `COC(=O)c1ccc2c(=O)n(CC3CCCO3)c(SCC(=O)NCCc3ccc(S(N)(=O)=O)cc3)nc2c1` (centres undefined), for which the inhibition was -2.9%.

Take `O=C(O)COc1ccccc1C(Nc1cccnc1)c1cc(Cl)c2cccnc2c1O` (centres undefined): the inhibition is 32%.

`c1ccc(Nc2ccc3c4c(cccc24)CC3)cc1`: the inhibition was 17.7%.

Turning to `CN1CCS/C1=C\C=C1/SC(=S)N(CC(=O)O)C1=O`, the inhibition was 19.8%.

As to `CN1CCCN(C(=O)CNC(=O)Cc2ccccc2)CC1`, the inhibition was 4.9%.

For `Cc1cc(N2CCN(C)CC2)nc2ccc(NC(=S)N3CCCCC3)cc12`, the inhibition was 53.5% (active).

For the compound `CSc1ccccc1NC(=O)CO/N=C(\C)c1cc2ccccc2o1`, the inhibition is 14.6%.

With `COc1ccc(NC(=S)Nc2ccccc2)cn1`, the inhibition is 8.5%.

As for `COCCn1c(=O)[nH]c2cc(C(=O)NCCCN3CCN(c4ccc(F)cc4)CC3)ccc2c1=O`, the inhibition was -12.2%.

With `CC(=O)Cc1nsc(Nc2cccc(C)c2)n1`, the inhibition was 6.5%.

Consider `CC(C)(C)c1nnc(N/N=C/c2ccccc2O)n(N)c1=O`, for which the inhibition was -27.3%.

Consider `c1ccc2c(-n3cnnn3)cccc2c1`, for which the inhibition is 1.3%.

Take `Cc1cccc(NC(=O)CC2SC(=NC3CCCCC3)NC2=O)c1` (centres undefined): the inhibition was 7.6%.

Turning to `COc1ccc(NC(=O)/C(=C\c2cc(OC)c(OC)cc2[N+](=O)[O-])NC(=O)c2ccccc2)cc1`, the inhibition was 15.2%.

Take `CC(CNc1ccccc1O)C(=O)O` (centres undefined): the inhibition was 64.7% (active).

For the compound `CCCCNC(=S)N(C)/N=C/c1c(C)[nH]c2ccccc12`, the inhibition is 9.5%.

`O=C(CNc1cccc2ccccc12)c1ccc([N+](=O)[O-])cc1`: the inhibition is 57.5% (active).

For `COc1ccc2nc3ccccc3nc2c1NC(=O)c1ccccc1Cl`, the inhibition was 51.5% (active).

On to `N#CC1=C2SCN(c3ccccc3)CN2C(=O)CC1c1cccs1` (centres undefined), for which the inhibition is -2%.

Regarding `CC1CC1C(=O)OCC(=O)NCc1ccc(Cl)cc1Cl` (centres undefined), the inhibition is -7.7%.

For `Cc1ccc(C(C)C)c(OCC(=O)N2CCOCC2)c1`, the inhibition is 4.1%.

Regarding `CC(C)N1C(=O)S/C(=C/c2ccc3c(c2)n(C)c(=O)n3C)C1=O`, the inhibition was 7.6%.

In the case of `CC(C)c1ccc(S(=O)(=O)/N=C2/C=CC(=O)c3ccccc32)cc1`, the inhibition was 44.1%.

Regarding `Cc1cc(N2CCN(c3ccccc3)CC2)nc(-c2ccccc2O)n1`, the inhibition is 2.1%.

As to `Cc1ccccc1-n1c(=O)c2ccccc2n2cnnc12`, the inhibition is 1.1%.

Regarding `CC1CCN(C(=O)Nc2ccc3nsnc3c2)CC1`, the inhibition was 62% (active).
